Screening results (PubChem)
NPC1 promoter act: activators of NPC1 promoter | Huh7 NPC1 promoter luciferase reporter, 24 h | Potency, µM (highest dose often 9.22 µM), for the others: at the highest dose activation, actives largely listed as activators | 320,000 tested, 2.4% active | AID 485313; note: % of control where 0% means no effect; nearly all actives have a fitted effect of over 60% in size
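Compounds in DMSO were transferred onto Huh7 NPC1-luciferase reporter cells pre-incubated 2 h; after 24 h at 37 °C, Amplite reagent was dispensed and luminescence recorded 10 min later.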
Rab9 promoter act: activators of Rab9 promoter; Huh7 Rab9 promoter-luciferase reporter, luminescence, 24 h; Potency, µM (doses to about 9.22 µM), for the others: top-dose activation, negative = inhibition, hits mostly activators; 320,000 tested, 2.8% active; AID 485297; note: % of control where 0% means no effect; nearly all actives have a fitted effect of over 60% in size
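Quantitative HTS format; Huh7 Rab9-luciferase reporter cells (1500/well) receive compound 2 h post-plating, incubate 24 h at 37 °C, then get luciferase reagent for 10 min before luminescence reading.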
ELG1 genotoxic: induces genotoxicity in HEK293T cells with luciferase-tagged ELG1; HEK293T ELG1-luciferase reporter, luminescence, 16 h; Potency, µM (doses to about 46 µM), without a hit: at the highest dose activity change, positive = activation, usual class: activators; 330,000 tested, 1.3% active; note: % of control where 0% means no effect; nearly all actives have a fitted effect of over 60% in size
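Reporter readout depends on ELG1 protein level, which increases with genetic stress. After 16 hr compound exposure at 37 °C, luciferase activity was quantified using ONE-Glo.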
ELG1 repair inh: inhibitors of ELG1-dependent DNA repair in HEK293T cells | HEK293T ELG1-luciferase reporter, luminescence, 16 h; DNA damage induced by 5-fluorouridine | Potency, µM (titrated, usually from 46.1 µM), inactives show top-dose activity change, negative = inhibition, actives largely listed as inhibitors | 330,000 tested, 2.3% active | AID 504467; note: % is set by controls: 0 for no effect and ±100 for the full control effect; nearly all actives have a fitted effect of over 55% in size
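5-Fluorouridine DNA damage + compound/DMSO, 2,000 cells/well, 16 h, 37 °C/5% CO2. ONE-Glo, 30 min RT, luminescence. Readout = decrease in reporter signal.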
SMN2 splice enh: SMN2 splice variant enhancement. Potency, µM (series often up to 46.1 µM), for the others: at the highest dose activity change, positive = activation, most hits filed as activators. HEK293 SMN2-luciferase splicing reporter, luminescence, 30-36 h. 210,000 tested, 2.8% active. AID 1458; note: % of control where 0% means no effect; nearly all actives have a fitted effect of over 55% in size
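HEK293 cells carry an SMN2 […]–luciferase reporter in which exon 7 inclusion puts luciferase in frame. Cells were plated 10-12 h before compound addition, then incubated 30-36 h at 37C. ONE-Glo luminescence was read; sodium butyrate at 4.5 mM final served as control.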
FLuc counter: inhibits or activates purified firefly luciferase, miR-21 counter-screen. P08659. purified FLuc, Km substrates, luminescence inhibition. Potency, µM (series often up to 57.5 µM), for the others: at the highest dose activity change, negative = inhibition, actives largely listed as inhibitors. 360,000 tested, 6.9% active. AID 588342;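 note: plate controls were vehicle for no effect and reference inhibitor for full effect; nearly all actives have a fitted effect of over 55% in size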
Target sequence (P08659 whole entry, looked up): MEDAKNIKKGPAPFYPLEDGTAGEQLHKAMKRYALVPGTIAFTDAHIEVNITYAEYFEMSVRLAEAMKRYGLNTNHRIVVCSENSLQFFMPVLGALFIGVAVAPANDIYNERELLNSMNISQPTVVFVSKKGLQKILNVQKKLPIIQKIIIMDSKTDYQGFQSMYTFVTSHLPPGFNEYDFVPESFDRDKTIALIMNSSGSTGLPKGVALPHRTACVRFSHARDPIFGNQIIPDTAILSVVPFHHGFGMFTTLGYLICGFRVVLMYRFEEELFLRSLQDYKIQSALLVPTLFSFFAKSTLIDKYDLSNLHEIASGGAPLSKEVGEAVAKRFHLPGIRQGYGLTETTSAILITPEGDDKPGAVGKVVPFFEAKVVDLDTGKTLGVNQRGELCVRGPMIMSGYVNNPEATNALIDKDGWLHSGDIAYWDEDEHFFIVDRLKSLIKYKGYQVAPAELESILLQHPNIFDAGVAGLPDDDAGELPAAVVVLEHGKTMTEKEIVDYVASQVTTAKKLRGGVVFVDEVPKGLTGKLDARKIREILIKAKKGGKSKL
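Purified P. pyralis luciferase (10nM final) with 10uM D-luciferin and 10uM ATP (Km levels) in 50mM Tris acetate pH 7.5, 10mM Mg acetate, 0.01% Tween-20, 0.05% BSA; qHTS 6-point titration, ~60 µM downward; luminescence read.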
Numbers without * were called inactive. The list is not random: actives were taken first. Their share in the collection is about 9.2%. Calls come from the whole dose curve; as a rule, active = well fitted curve in the direction sought with a large enough effect; inconclusive = small, poorly fitted or top-dose-only effect, or another doubt; inactive = no such curve, though single readings can be large; an effect the other way counts as inactive or inconclusive. Potency is the fitted concentration of half-maximal effect.

What do the screens show for `CC(=O)c1c(C(C)=O)c(C)n(-c2ccc(O)cc2)c1C`?
SMN2 splice enh: -8.6%; FLuc counter: 4.9%

What do the screens show for `CCOc1ccc(C(=O)NC2=NCCS2)cc1`?
NPC1 promoter act: 1.12µM*; Rab9 promoter act: 0.501µM*; ELG1 genotoxic: inconclusive; ELG1 repair inh: inconclusive; SMN2 splice enh: 14.1µM*; FLuc counter: 10.7µM*

What do the screens show for `O=C(CCC1CCCC1)NCCCNC(=O)CCC1CCCC1`?
NPC1 promoter act: -5.9%; Rab9 promoter act: 1.9%; ELG1 genotoxic: -5.7%; ELG1 repair inh: -11.4%; FLuc counter: 0.0%

What do the screens show for `Cc1cccc(NC(=O)c2cnc3n(c2=O)CCS3)c1`?
NPC1 promoter act: 3.55µM*; Rab9 promoter act: 3.55µM*; ELG1 genotoxic: inconclusive; ELG1 repair inh: inconclusive; SMN2 splice enh: 11.2µM*; FLuc counter: 12µM*

What do the screens show for `Cc1ccc(-c2nc(CS(=O)CC(=O)NCCN3CCCCC3C)c(C)o2)cc1` (centres undefined)?
NPC1 promoter act: -7.0%; Rab9 promoter act: -8.2%; ELG1 genotoxic: -0.3%; ELG1 repair inh: inconclusive; FLuc counter: -1.5%

What do the screens show for `CC(C)Nc1nnc(SCC(=O)N2CCN(C(=O)c3ccco3)CC2)s1`?
NPC1 promoter act: 0.3%; Rab9 promoter act: -3.6%; ELG1 genotoxic: 2.2%; ELG1 repair inh: 17.8%; FLuc counter: 10.0%

Results for CC(=O)Nc1ccc2cc3ccc(NC(C)=O)cc3nc2c1 ?
NPC1 promoter act: inconclusive; Rab9 promoter act: inconclusive; ELG1 genotoxic: inconclusive; ELG1 repair inh: inconclusive; FLuc counter: 10.7µM*

What do the screens show for `COc1cc(NC(=O)COc2c(C)cc(C)cc2[N+](=O)[O-])c(OC)cc1Cl`?
NPC1 promoter act: -0.7%; Rab9 promoter act: -2.2%; ELG1 genotoxic: -0.6%; ELG1 repair inh: inconclusive; SMN2 splice enh: 0.8%; FLuc counter: 6.2%

How did Clc1ccc(-c2nnc(-c3ccccc3)o2)c(Cl)c1 do in these assays?
NPC1 promoter act: 0.398µM*; Rab9 promoter act: 0.891µM*; ELG1 genotoxic: inconclusive; ELG1 repair inh: inconclusive; SMN2 splice enh: 2.51µM*; FLuc counter: 0.426µM*

Results for O=C(N/N=C/c1ccc(Br)s1)c1cccnc1 ?
NPC1 promoter act: -1.0%; Rab9 promoter act: 0.0%; ELG1 genotoxic: -0.7%; ELG1 repair inh: 5.8%; SMN2 splice enh: -1.5%; FLuc counter: -17.3%

Results for COC(=O)N1CCC[C@@]2(CCN(C(c3ccccc3)c3ccccc3)C2)C1 ?
SMN2 splice enh: -9.1%

What do the screens show for `Cc1nn(-c2ccc3ccccc3c2)c(=O)c2ccccc12`?
NPC1 promoter act: 2.4%; Rab9 promoter act: inconclusive; ELG1 genotoxic: inconclusive; ELG1 repair inh: inconclusive; FLuc counter: 12µM*

Results for COc1ccc(/C=C/c2nnc(NC(=O)COc3ccc(C)cc3)s2)cc1 ?
NPC1 promoter act: 21.0%; Rab9 promoter act: 3.5%; ELG1 genotoxic: 9.6%; ELG1 repair inh: 25.0%; SMN2 splice enh: 5.01µM*; FLuc counter: -0.6%

What do the screens show for `COc1cccc(C(=O)NC23CC4CC(CC(C4)C2)C3)c1`?
NPC1 promoter act: 2.8%; Rab9 promoter act: 3.8%; ELG1 genotoxic: 9.6%; ELG1 repair inh: 1.9%; FLuc counter: 16.9µM*

How did Cc1sc2ncnc(NCCN3CCOCC3)c2c1C do in these assays?
NPC1 promoter act: -1.9%; Rab9 promoter act: -7.1%; ELG1 genotoxic: -14.9%; ELG1 repair inh: 18.4µM*; SMN2 splice enh: -43.5%; FLuc counter: -0.2%

How did O=c1[nH]c(-c2ccccc2)nnc1-c1ccccc1 do in these assays?
NPC1 promoter act: inconclusive; Rab9 promoter act: inconclusive; ELG1 genotoxic: inconclusive; ELG1 repair inh: inconclusive; FLuc counter: 16.9µM*

How did O=C1CC(c2ccccc2)Sc2nc3ccccc3n21 (centres undefined) do in these assays?
NPC1 promoter act: -0.8%; Rab9 promoter act: 10.4%; ELG1 genotoxic: inconclusive; ELG1 repair inh: inconclusive; SMN2 splice enh: inconclusive; FLuc counter: 4.78µM*

How did c1cn2c(Nc3ccc4c(c3)OCCO4)c(-c3ccc(N4CCOCC4)cc3)nc2cn1 do in these assays?
NPC1 promoter act: 26.4%; Rab9 promoter act: 20.8%; ELG1 genotoxic: inconclusive; ELG1 repair inh: inconclusive; FLuc counter: 2.69µM*

How did O=C(c1ccc(C#CC2(O)CCCCC2)cc1)N1CCN(C(c2ccccc2)c2ccccc2)CC1 do in these assays?
NPC1 promoter act: -1.2%; Rab9 promoter act: 0.7%; ELG1 genotoxic: 8.9%; ELG1 repair inh: 1.8%; SMN2 splice enh: -1.6%; FLuc counter: -2.2%

Results for CCOc1ccccc1NC(=O)Cn1cnc2sc(C)c(S(=O)(=O)N3CCC(C)CC3)c2c1=O ?
SMN2 splice enh: 6.7%; FLuc counter: 2.2%

How did COC(=O)Nc1ccc(S(=O)(=O)N2CCC(C(=O)NCc3ccc4c(c3)OCO4)CC2)cc1 do in these assays?
ELG1 genotoxic: 2.1%; ELG1 repair inh: inconclusive

How did C[C@H](CO)N1C[C@H](C)[C@@H](CN(C)Cc2ccncc2)Oc2c(NS(=O)(=O)c3cn(C)cn3)cccc2C1=O do in these assays?
ELG1 genotoxic: 0.3%; ELG1 repair inh: 13.7%

How did Cn1c(SCc2cc(=O)c3cc(Cl)ccc3[nH]2)nnc1-c1ccccc1 do in these assays?
FLuc counter: -10.4%

What do the screens show for `CCOC(=O)c1ccc(NC(=O)c2ccc3c(c2)OCO3)cc1`?
NPC1 promoter act: 26.6%; Rab9 promoter act: inconclusive; ELG1 genotoxic: 0.0%; ELG1 repair inh: inconclusive; SMN2 splice enh: 16.2%; FLuc counter: inconclusive

What do the screens show for `CC(=O)c1csc(-c2ccccc2)n1`?
NPC1 promoter act: -0.7%; Rab9 promoter act: 11.9%; ELG1 genotoxic: 9.7%; ELG1 repair inh: inconclusive; SMN2 splice enh: -0.5%; FLuc counter: inconclusive

How did O=C(COc1ccc(Br)cc1Br)NNC(=O)c1cccs1 do in these assays?
NPC1 promoter act: 25.2%; Rab9 promoter act: inconclusive; ELG1 genotoxic: 23.6%; ELG1 repair inh: inconclusive; FLuc counter: 1.9µM*

How did COc1ccc(CC2=C(O)c3ccccc3C(=O)C2=O)cc1 do in these assays?
NPC1 promoter act: 2.3%; Rab9 promoter act: 6.5%; ELG1 genotoxic: -7.1%; ELG1 repair inh: -6.5%; FLuc counter: 1.2%

What do the screens show for `O=C(CC1N=C2c3ccccc3N=C(SCc3ccc(F)cc3)N2C1=O)NCc1ccco1` (centres undefined)?
NPC1 promoter act: -2.1%; Rab9 promoter act: -2.4%; ELG1 genotoxic: 24.1%; ELG1 repair inh: 29.3%; SMN2 splice enh: inconclusive; FLuc counter: -16.7%

How did Cc1cc2nc(/N=C(\N)NC(=O)N3c4ccccc4Sc4ccccc43)nc(C)c2cc1C do in these assays?
NPC1 promoter act: -6.8%; Rab9 promoter act: -2.6%; ELG1 genotoxic: -1.0%; ELG1 repair inh: -1.7%; SMN2 splice enh: -12.6%; FLuc counter: 4.4%
